The nature of this experiment: qHTS drug screen for cell cycle checkpoint inhibitors in PARPi-resistant BRCA-mutant ovarian cancer cell lines. (AID 1963452). The settings on record: PEO1/OlaR viability, CellTiter-Glo luminescence, 96 h; for Z-AUC: stronger effect = lower value. In a few lines: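 PEO1, PEO4 and PEO1/OlaR ovarian cancer cells, 600 per well, exposed 96 h at 37C to a dilution series. Viability read by CellTiter-Glo luminescence, normalized to DMSO and empty wells; activity summarized as Z-AUC.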
Background: In qHTS, concentration-response curves come from the screen itself.

Setting [1] is: measured here: PEO1 parental Z-AUC.

Molecules are shown by their SMILES. “And” between values parts separate entries of the source, which are not always exact repeats. Equal values may be shown once. The source made the active and inactive calls. Calls come from the whole dose curve.
Potency is the fitted concentration of half-maximal effect.

On to `CN(C)C1CCN(C(=O)c2ccc(NC(=O)Nc3ccc(-c4nc(N5CCOCC5)nc(N5CCOCC5)n4)cc3)cc2)CC1`, for which the Potency was 309 nM (active) and 692 nM (active).
Same read-out and setting: the same measure for `C#CC[C@H](c1nc2cc(Cl)ccc2c(=O)n1Nc1ccccc1)N(CCCN)C(=O)c1cccc(Cl)c1F`: 1.23 µM (active).
As to `C[C@@H]1CCN(C(=O)N2CCCC2)C[C@@H]1N(C)c1ncnc2[nH]ccc12`, the Z-AUC is -0.093 (inactive). In addition, the Z-AUC under setting [1] worked out at 0.799. For the same molecule, under “measured here: PEO4 Z-AUC”, the Z-AUC came to 1.07.
With `CCN1CCN(Cc2ccc(NC(=O)c3ccc(C)c(/C=C/c4cnc5[nH]ccc5c4OC)c3)cc2C(F)(F)F)CC1`, the Z-AUC was -1.16 (inactive). Further, the Z-AUC under setting [1] was -1.48. Also, the Z-AUC (measured here: PEO4 Z-AUC) is -1.42.
On to `Cc1cc(OCc2nnc(SC3CCCC3)n2-c2cccnc2)ccc1-c1ccc(S(C)(=O)=O)cc1`, for which the Z-AUC is -1.33 (inactive). Moreover, the Z-AUC under setting [1] is -3. Also, for the setting “measured here: PEO4 Z-AUC”, the Z-AUC is -2.2.
As to `COc1ccc(C(=O)C2CCN(CC(=O)N(Cc3nc4c(c(=O)[nH]3)COCC4)CC3CC3)CC2)cc1`, the Z-AUC is -0.974 (inactive). Besides, under setting [1], the Z-AUC is -0.643. Moreover, the Z-AUC (measured here: PEO4 Z-AUC) is -0.695.
For `COC(=O)N(C)c1c(N)nc(-c2nn(Cc3ccccc3F)c3ncccc23)nc1N`, in that order: 0.294 (inactive), 0.888 and 0.894.
For `CCN1CCN(Cc2ccc(Nc3ncc(F)c(-c4cc(F)c5nc(C)n(C(C)C)c5c4)n3)nc2)CC1`, in that order: 0.0865 (inactive), 0.712 and 0.621.
The matching figures for `Cc1cc(O)c(-c2ccc([C@@H](C)CN(C)C)cc2)c2c1[nH]c(=O)c1sccc12`: -1.8 (inactive), -2.07 and -2.02.
`Cn1cncc1C(N)(c1ccc(Cl)cc1)c1ccc2c(c1)c(-c1cccc(Cl)c1)cc(=O)n2C` (centres undefined): the Z-AUC was -1.06 (inactive). For the same molecule, the Z-AUC under setting [1] is -0.892. Also, the Z-AUC (measured here: PEO4 Z-AUC) is -0.873.
The matching figures for `CN1CCN(C(=O)c2ccc3cc(CCNc4ncnc5ccc(C#N)cc45)ccc3c2)CC1`: -0.0214 (inactive), -0.289 and -0.499.
For `C[C@H](Nc1ncnc2nc[nH]c12)c1cc2ccc(F)cc2nc1-c1ccccn1`, in that order: -0.541 (inactive), -0.257 and 0.432.
On to `Cc1cc(Nc2cc(N3CCN(C)CC3)nc(/C=C/c3ccccc3)n2)n[nH]1`, for which the Potency was 0.49 µM (active). Under setting [1], the Z-AUC is -1.58. Moreover, the Z-AUC (measured here: PEO4 Z-AUC) was -1.32.
For `NC[C@@](O)(c1ccc(Cl)cc1)c1ccc(-c2cn[nH]c2)cc1`, in that order: 13.8 µM (active), -1.09 and -1.28.
`CO[C@H]1C[C@@H]2CC[C@@H](C)[C@@](O)(O2)C(=O)C(=O)N2CCCC[C@H]2C(=O)O[C@H]([C@H](C)C[C@@H]2CC[C@@H](OP(C)(C)=O)[C@H](OC)C2)CC(=O)[C@H](C)/C=C(\C)[C@@H](O)[C@@H](OC)C(=O)[C@H](C)C[C@H](C)/C=C/C=C/C=C/1C`: the Z-AUC is 0.099 (inactive). Further, the Z-AUC under setting [1] stood at 0.103. Moreover, the Z-AUC (measured here: PEO4 Z-AUC) was -0.0432.
The matching figures for `Cc1nc([C@](C)(O)CO)sc1-c1cnc(N)c(O[C@H](C)c2cc(F)ccc2-n2nccn2)c1`: 1.59 (inactive), 0.437 and -0.14.
For `CNC(=O)c1cccc(-c2ccc3c(N4CCOC[C@@H]4C)nc(N4CCOC[C@@H]4C)nc3n2)c1`, the Z-AUC was -1.02 (inactive). Besides, the Z-AUC under setting [1] is -0.895. Moreover, the Z-AUC (measured here: PEO4 Z-AUC) is -0.994.
As to `COCCOc1ccc(N2CCN(CCn3ncc4c3nc(N)n3nc(-c5ccco5)nc43)CC2)cc1`, the Z-AUC is -0.648 (inactive). Under setting [1], the Z-AUC was -0.346. The Z-AUC (measured here: PEO4 Z-AUC) is -0.723.
The matching figures for `CCOCc1nc2c(N)nc3ccccc3c2n1CC(C)(C)O`: -0.746 (inactive), -0.509 and -0.947.
Regarding `Cc1ccc([N+](=O)[O-])cc1S(=O)(=O)N(C)/N=C/c1cnc2ccc(Br)cn12`, the Z-AUC was -2.4 (inactive). Further, the Z-AUC under setting [1] was -2.53. In addition, where the note is “measured here: PEO4 Z-AUC”, the Z-AUC is -2.56.
For `O=C(C(c1ccccc1)c1ccccc1)N1CCN(CC(O)COc2cccc3ncccc23)CC1` (centres undefined), in that order: 0.889 (inactive), 0.623 and 0.296.
With `COc1cc2ncnc(Nc3ccc(F)c(Cl)c3)c2cc1NC(=O)/C=C/CN1CCCCC1`, the Potency is 6.92 µM (active). Also, the Z-AUC under setting [1] was -1.17. Further, the Z-AUC (measured here: PEO4 Z-AUC) is -1.24.
Regarding `COc1c(Nc2ncc(Cl)c(N[C@H]3[C@@H](C(N)=O)[C@@H]4C=C[C@H]3C4)n2)ccc2c1CC[C@@H](N1CCOCC1)CC2`, the Z-AUC is 0.583 (inactive). Further, the Z-AUC under setting [1] amounted to 0.18. For the same molecule, for the setting “measured here: PEO4 Z-AUC”, the Z-AUC is 0.103.
Regarding `COc1cc(C(=O)NC2CCN(C)CC2)c(F)cc1Nc1ncc2c(n1)N(C1CCCC1)CC(F)(F)C(=O)N2C`, the Potency is 0.245 µM (active). For the same molecule, the Z-AUC under setting [1] is -2.61. Moreover, the Z-AUC (measured here: PEO4 Z-AUC) is -2.16.
In the case of `COc1ncc(Nc2ncc([C@H](C)N3CCN(S(C)(=O)=O)CC3)cc2-c2nc(C)nc(N)n2)cc1F`, the Z-AUC was -0.261 (inactive). In addition, the Z-AUC under setting [1] is -0.0225. For the same molecule, the Z-AUC (measured here: PEO4 Z-AUC) is -0.164.
On to `CCNC(=O)Nc1ncc(-c2cc(-c3c(C)cc(OC)cc3C)nc(-c3cnccn3)n2)s1`, for which the Z-AUC was 0.457 (inactive). For the same molecule, the Z-AUC under setting [1] was 1.44. Also, the Z-AUC (measured here: PEO4 Z-AUC) came to 1.47.

Values taken from PubChem BioAssay (NCATS).
